Screening data (PubChem)
An excerpt weighted towards active compounds, which were near 3% of everything screened.
PAFAH1B3 FP inh – blocks human PAF acetylhydrolase 1B catalytic subunit 3 | recombinant PAFAH1B3, FP-rhodamine probe, fluorescence polarization | 340,000 tested, 0.28% active | inhibition, % at 3.39 µM;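 active means inhibition above the screen-wide average of all tested compounds plus 3 SD, cut at about 25% in these data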;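 further: 0% = enzyme with DMSO only and 100% = wells lacking PAFAH1B3 protein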
Target sequence (Q15102 whole entry, looked up): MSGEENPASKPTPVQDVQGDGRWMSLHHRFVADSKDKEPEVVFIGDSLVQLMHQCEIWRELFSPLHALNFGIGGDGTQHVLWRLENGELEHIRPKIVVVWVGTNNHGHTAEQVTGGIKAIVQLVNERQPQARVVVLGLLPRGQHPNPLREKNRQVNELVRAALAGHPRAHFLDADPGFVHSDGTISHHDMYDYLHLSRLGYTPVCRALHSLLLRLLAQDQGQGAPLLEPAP
PAFAH2 inh – PAFAH2 (human) inhibition | AID 492956 | 340,000 tested, 0.99% active | inhibition, % at 3.39 µM | Q99487 | recombinant PAFAH2, FP-rhodamine activity probe, fluorescence polarization;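 active means inhibition above the mean over all tested compounds plus 3 SD, cut at about 30% in these data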;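 further: inhibitors block probe labeling of enzyme so polarization drops; 0% = enzyme with DMSO and 100% = wells lacking PAFAH2 protein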
PAFAH1B2 inh – blocks human PAF acetylhydrolase 1b catalytic subunit 2; recombinant PAFAH1B2, FP-rhodamine activity probe, fluorescence polarization; P68402; 340,000 tested, 1.2% active; inhibition, % at 3.39 µM; AID 492953;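 active means inhibition above the mean of all tested compounds plus 3 SD, cut at about 24% in these data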;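 further: 0% = enzyme with DMSO and 100% = wells lacking PAFAH1B2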
Target sequence (P68402 whole entry, looked up): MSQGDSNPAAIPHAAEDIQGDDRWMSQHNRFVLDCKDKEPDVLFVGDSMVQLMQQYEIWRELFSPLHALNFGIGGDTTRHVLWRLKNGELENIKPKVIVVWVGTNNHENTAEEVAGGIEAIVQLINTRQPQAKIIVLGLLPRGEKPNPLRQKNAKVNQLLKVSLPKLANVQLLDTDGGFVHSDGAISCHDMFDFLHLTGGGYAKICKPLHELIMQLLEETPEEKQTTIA
PP5 primary – PP5 (human) phosphatase inhibition. AID 1987. 320,000 tested, 0.18% active. P53041. inhibition, % at 6.7 µM. purified PP5c, OMFP substrate fluorescence;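 active means inhibition above the campaign's mean inhibition across all tested compounds plus 3 SD, cut at about 9.5% in these data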;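 further: 0% = DMSO only and 100% = 100 µM cantharidin control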
pPAFAH inh – inhibitors of human plasma PAF acetylhydrolase (pPAFAH). Q13093. recombinant pPAFAH, FP-rhodamine probe fluorescence polarization. inhibition, % at 3.39 µM. 330,000 tested, 1.5% active. AID 463082;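 active means inhibition above the mean inhibition across the screen plus 3 SD, cut at about 25% in these data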;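 further: inhibitors block binding of the rhodamine activity-based probe so polarization drops; 0% = enzyme with DMSO and 100% = wells lacking pPAFAH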
CTSL1 counter – counter-screen for PFM18AAP inhibitors: inhibitors of F. hepatica cathepsin L1. AID 1906. recombinant F. hepatica cathepsin L1, Z-Leu-Arg-MCA fluorescence. 300,000 tested, 0.49% active. inhibition, % at 5.96 µM;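 active means inhibition above the mean of all tested compounds plus 3 SD, set per screening campaign, cut at about 17% in these data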;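 further: 0% = plate median of test compound wells and 100% = 1 µM Z-Phe-Ala-diazomethylketone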
* = called active by the depositor; . = not tested or not shown.

SMILES | PAFAH1B3 FP inh | PAFAH2 inh | PAFAH1B2 inh | PP5 primary | pPAFAH inh | CTSL1 counter
Brc1ccc(N/N=C(/N=Nc2nn[nH]n2)c2ccccc2)cc1 | 23 | 44* | 21 | 6 | 61* | 8
O=c1c2c(nc3cc(-c4ccc(Cl)cc4)[nH]n13)CCS2 | 5 | 20 | 32* | 1 | 16 | 0
Cc1ccc(/C=C/C(=O)O)cc1S(=O)(=O)Nc1ccccc1C(=O)O | -2 | 7 | 3 | 2 | -2 | -3
CCOC(=O)c1sc(NC(=O)CN(CC(C)C)CC(C)C)c(C(=O)OCC)c1C | 16 | 0 | 33* | 0 | 4 | 4
CC(=O)Nc1ccc(-c2csc(NC(=O)C3CC(=O)N(c4ccc5c(c4)OCCO5)C3)n2)cc1 (configuration not stated) | 6 | 1 | 2 | 4 | 5 | -2
CCCOc1ccc(C(=O)Nc2ccc3c(c2)OCCO3)cc1 | 13 | 4 | 1 | 1 | 5 | 3
COc1cccc(Nc2ccc(C(=O)O)cc2N)c1 | 6 | -2 | 3 | -1 | 25* | 2
CCc1cc2c(=O)c(-c3cscn3)coc2c(CN(C)C)c1O | 4 | 11 | 4 | 4 | 27* | 3
O=C(CC12CC3CC(CC(C3)C1)C2)NCc1ccncc1 | -6 | -6 | 10 | -1 | 5 | 17*
CN(C)c1cc2c3ccccc3n(C)c2cc1N | -1 | 2 | 1 | . | . | .
O=C(c1ccc(Oc2cc(Cl)cc(Cl)c2)o1)N1CCCCC1 | 4 | 12 | 4 | 0 | 32* | -3
COc1ccc(C(=O)COC(=O)CNS(=O)(=O)c2ccc(C)cc2)cc1 | 7 | -10 | 6 | 3 | 10 | -52
O=C(COC(=O)C12CC3CC(CC(C3)C1)C2)NNC(=O)c1ccccc1 | 6 | 3 | 40* | . | 1 | .
Cc1nc2c(-c3ccc(F)cc3)cnn2c(N)c1-c1ccccc1 | -3 | 6 | 1 | -2 | 5 | 19*
CCC(CC)C(=O)Oc1c(C(=O)N(C)C)cccc1-c1ccccc1 | -5 | 4 | 9 | . | . | .
COc1cc(S(=O)(=O)Nc2ccc(C)cc2)ccc1NC(=O)c1ccncc1 | 2 | 6 | 0 | -1 | 34* | 5
CC(CCc1ccccc1)NC(=O)COC(=O)C12CC3CC(CC(Br)(C3)C1)C2 (configuration not stated) | 7 | -6 | 45* | 2 | 4 | 2
Nc1ncc(Br)cc1S(=O)(=O)NCCC(=O)N1CCN(c2ccccc2)CC1 | 10 | 9 | 2 | 1 | 8 | -2
CC1CCCN(CCCN2C(=O)C3C(C(=O)Nc4cccc(Cl)c4)C4C=CC3(O4)C2C(=O)NC2CCCCC2)C1 (configuration not stated) | 7 | -3 | 6 | -3 | 8 | 0
COCCN(C(=O)C1CC(=O)N(Cc2ccccc2)C1)c1nc(-c2ccc([N+](=O)[O-])cc2)cs1 (configuration not stated) | -7 | 9 | -10 | 2 | 20 | .
Cc1cccc(CS(=O)(=O)Cc2ccc(C(=O)NCCCN3CCCC3)o2)c1 | 6 | -2 | -6 | 2 | 33* | -1
COc1ccccc1NS(=O)(=O)c1ccc(Cl)c(NC(=O)C(C)N2C(=O)c3ccccc3C2=O)c1 (configuration not stated) | 10 | 0 | 6 | -1 | 8 | 25*
NC(=O)c1ccsc1NC(=O)c1ccc([N+](=O)[O-])o1 | 9 | 36* | 9 | . | 36* | .
CCOc1cc(C)nc(N2CCC(C(=O)NCC3CCCO3)CC2)n1 (configuration not stated) | 5 | -7 | 2 | . | . | .
C#Cc1cccc(N2C(=O)C3C4C=CC(C3C2=O)C2C(=O)N(c3cccc(C#C)c3)C(=O)C42)c1 (configuration not stated) | -8 | -11 | -3 | . | . | .
SMILES | PAFAH1B3 FP inh | PAFAH2 inh | PAFAH1B2 inh | PP5 primary | pPAFAH inh | CTSL1 counter
O=C(CCN1C(=O)/C(=C/c2ccccc2Cl)SC1=S)NNC(=O)c1ccccc1O | 23 | 15 | 5 | 0 | 30* | 4
CN1C(=O)c2cccc3c(Cl)ccc(c23)C1=O | -2 | 5 | -1 | 3 | 3 | 0
CCCN(CCC)CCNC(=O)C(NS(=O)(=O)c1ccc2c(c1)CCC(=O)N2)c1ccccc1 (configuration not stated) | 5 | 0 | 2 | 1 | 6 | 31*
COc1cc(C=O)ccc1OCCOCCOc1ccc(Cl)cc1 | 2 | 2 | 2 | 3 | 2 | -1
CNc1nc(SCc2ccccc2Cl)nc2c1CCCC2 | 6 | 11 | -2 | 3 | 2 | 0
CCn1c(COc2cccc(C)c2)nnc1SCC(=O)CC(=O)Nc1ccccc1OC | -5 | 2 | 0 | 1 | 17 | 17*
O=C(c1cn(-c2ccccc2)nc1-c1cccnc1)N1CCN(S(=O)(=O)c2ccc(Cl)cc2)CC1 | 4 | -4 | 29* | . | . | .
O=C(COC(=O)c1ccc(Cl)s1)c1ccc[nH]1 | 7 | 13 | -7 | -1 | 9 | -3
O=C(OCC(=O)C12CC3CC(CC(C3)C1)C2)c1ccccc1O | -2 | 10 | 12 | . | 4 | .
Cc1cc(S(=O)(=O)N2CCCC(N3CCOCC3)C2)c(C)cc1Cl (configuration not stated) | 14 | -2 | 6 | 4 | 5 | 1
c1ccc(-c2cc(-c3ccc(N4CCOCC4)cc3)nc3ccccc23)cc1 | 9 | 2 | -1 | 3 | 30* | 8
CCCCNC(=O)[C@H]1C[C@H]1[C@@H](O)[C@H](CO)NC(=O)[C@H](CC(C)C)NC(=O)OC(C)(C)C | -4 | -3 | 10 | 0 | -1 | 44*
COc1ccc(-n2c(SCC(=O)NCC3CCCO3)nc3ccccc32)cc1 (configuration not stated) | -1 | 6 | 6 | 0 | 26* | 4
CC(=O)N1CCn2c3c(c4cc(C)ccc42)CCCC31 (configuration not stated) | 8 | 1 | 9 | 1 | 8 | 3
Cc1ccc(S(=O)(=O)N2CCOCC2)cc1NC(=O)COc1ccccc1Cc1ccccc1 | 1 | 0 | 2 | . | 26* | .
CC1CC(NC(=O)/C=C/C(=O)O)CC(C)(C)C1 (configuration not stated) | 4 | 7 | 24* | 0 | 4 | 2
CCCCOc1ccc(C(=O)NNC(=O)c2cnccn2)cc1OC | 4 | 1 | 1 | . | 0 | .
COc1ncccc1C(=O)N1CCCC(N2CCN(c3cccc(Cl)c3)CC2)C1 (configuration not stated) | 2 | -1 | 2 | 2 | 1 | -1
COC(=O)c1ccc(CC(=O)c2c(C)cc(O)cc2O)o1 | 7 | -3 | -7 | -2 | 34* | -6
CCN(C[C@H]1N[C@@](CC)(C(=O)OC)[C@H]2C(=O)N(Cc3ccccc3)C(=O)[C@@H]12)C(=O)c1ccccc1 | 13 | 5 | 2 | . | -1 | .
C/C(=N\OC(=O)c1ccc(F)cc1)c1ccc(F)c(F)c1 | -5 | 37* | 22 | 2 | 3 | 0
O=C(O)CN1C(=O)C(=O)N(Cc2ccc(C(F)(F)F)cc2)C1=O | -4 | -3 | 6 | 1 | 1 | -6
CN1OC[C@@H]2CN(Cc3ccc(Cl)cc3)[C@H](c3cccc(Br)c3)C[C@@H]21 | 0 | -2 | 10 | . | . | .
O=C(c1ccc(Cl)c(S(=O)(=O)N2CCCC2)c1)N1CCN(c2ccccc2)CC1 | 0 | -1 | -4 | 1 | 3 | 35*
CCOc1cc(N2CCOCC2)c(OCC)cc1NC(=O)COC(=O)COc1cc(C)cc(C)c1 | 1 | 3 | -2 | 0 | 4 | -3
